Outcome and AC50 data for seven compounds are collected here from PubChem BioAssay (EPA / NIEHS).

The nature of assay [1]: ATG_GLI_CIS: Attagene CIS-FACTORIAL HepG2 Assay for human Zinc Finger Protein GLI1 (AID 2282945). Conditions: HepG2, Attagene cis-factorial reporter mRNA, GLI element; actives raise or lower the signal. The method in brief: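 HepG2 cells transiently transfected with cis-promoter multiplexed reporter units report endogenous transcription factor activity. After 24 h chemical exposure, reporter mRNA was quantified by RT-PCR, 6-FAM labelling, HpaI digestion and capillary electrophoresis, with bidirectional fitting against DMSO.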

Assay [2] is described as follows: ATG_ISRE_CIS: Attagene CIS-FACTORIAL HepG2 Assay for human Interferon Regulatory Factor 1 (IRF1) binding to an Interferon-Stimulated Response Element (ISRE) (AID 2282948). The note with it: HepG2 ISRE cis-reporter (Attagene), mRNA transcription readout; actives raise or lower the signal. The method in brief: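 Read-out: fluorescent RT-PCR products resolved by capillary electrophoresis, reporting endogenous transcription factor activity via ISRE-driven reporter mRNA in transfected HepG2 cells dosed for 24 h; gain or loss fitted relative to DMSO.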

A short description of assay [3]: ATG_M_32_CIS: Attagene CIS-FACTORIAL HepG2 Assay for M32 Transcription Factor (Internal Marker) (AID 2282949).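 Further: background control marker of the multiplexed CIS panel rather than a real target.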 Conditions: HepG2 Attagene cis-factorial M32 reporter, mRNA; actives raise or lower the signal. The gist of the method: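 Using DMSO as baseline, bidirectional curve fits were applied to reporter mRNA signals. These came from transiently transfected HepG2 cells exposed for 24 h, with RNA analysed by RT-PCR, FAM primer extension, HpaI digestion and CE.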

Assay [4] is described as follows: ATG_M_06_CIS: Attagene CIS-FACTORIAL HepG2 Assay for M06 Transcription Factor (Internal Marker) (AID 2282950). Conditions: HepG2 Attagene CIS-FACTORIAL M06 internal marker reporter; actives raise or lower the signal. The gist of the method:
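Serves as a background control readout. Transfected HepG2 exposed to compounds for 24 h, then reporter transcripts quantified by fluorescent RT-PCR and capillary electrophoresis. Both directions fitted against DMSO baseline.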

Assay [5] concerns the target Hypoxia-inducible factor 1-alpha (Homo sapiens) (UniProt Q16665). In words: ATG_HIF1a_CIS: Attagene CIS-FACTORIAL HepG2 Assay for human Hypoxia Inducible Factor 1 (HIF1A) (AID 2282951). Conditions: HepG2 Attagene cis-factorial HIF1a reporter transcription; actives raise or lower the signal. The gist of the method: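 Endogenous-TF cis reporter readout, human HepG2 cells, 24 h incubation; mRNA detected via RT-PCR and capillary electrophoresis fluorescence; DMSO-normalised bidirectional fitting.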

Assay [6] deals with Hepatocyte nuclear factor 6 (Homo sapiens) (UniProt Q9UBC0). In words: ATG_HNF6_CIS: Attagene CIS-FACTORIAL HepG2 Assay for human Hepatocyte Nuclear Factor 6 (HNF6) (AID 2282952). Conditions: HepG2 Attagene cis-factorial HNF6 reporter transcription; actives raise or lower the signal. The method in brief:
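Endogenous factor activity read in transiently transfected HepG2 via promoter-regulated reporter transcripts. RNA harvested 24 h post-dosing, reverse-transcribed, PCR-amplified, FAM-labelled, HpaI-digested and resolved by capillary electrophoresis; fitted in both directions against DMSO.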

Assay [7] concerns the target Heat shock factor protein 1 (Homo sapiens) (UniProt Q00613). Put plainly: ATG_HSE_CIS: Attagene CIS-FACTORIAL HepG2 Assay for human Heat Shock Transcription Factor 1 (HSE) (AID 2282953). Conditions: HepG2 HSE cis-reporter, Attagene RNA transcription; actives raise or lower the signal. The gist of the method:
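Endogenous transcription factor activity in transiently transfected HepG2, read as reporter mRNA by RT-PCR with fluorescent capillary electrophoresis after 24 h. Gain or loss of signal fitted versus DMSO baseline.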

Assay [8] in a line: ATG_MRE_CIS: Attagene CIS-FACTORIAL HepG2 Assay for human Metal Responsive Element (MRE) (AID 2282954). Conditions: HepG2 MRE cis-reporter transcription, Attagene multiplex; actives raise or lower the signal. The gist of the method: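 Readout: capillary electrophoresis of 6-FAM-labelled, HpaI-digested RT-PCR reporter products. System: HepG2 cells carrying transient multiplexed cis reporters, dosed 24 h. Analysis: bidirectional fit, DMSO baseline.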

Assay [9] in a line: ATG_PBREM_CIS: Attagene CIS-FACTORIAL HepG2 Assay for human Phenobarbital-responsive Enhancer Module (PBREM) (AID 2282955). Conditions: HepG2 PBREM cis-reporter, Attagene multiplexed transcription; actives raise or lower the signal. The gist of the method:
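Readout: reporter mRNA, fluorescent RT-PCR fragments separated by capillary electrophoresis. System: HepG2 transiently transfected with cis-regulated reporter units. Exposure: 24 h. Analysis: bidirectional, DMSO baseline.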

Assay [10] concerns the target Paired box protein Pax-6 (Homo sapiens) (UniProt P26367). In words: ATG_Pax6_CIS: Attagene CIS-FACTORIAL HepG2 Assay for human Paired Box 6 (PAX6) (AID 2282956). Conditions: HepG2 CIS-FACTORIAL PAX6 reporter transcription, RNA readout; actives raise or lower the signal. The gist of the method: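 Readout: reporter transcript fluorescence after RT-PCR and capillary electrophoresis. Cells: HepG2, transiently transfected with cis-regulated MRTUs. Exposure 24 h. Gain or loss of signal fitted bidirectionally relative to DMSO.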

Assay [11] in a line: ATG_PXRE_CIS: Attagene CIS-FACTORIAL HepG2 Assay for human Pregnane X Receptor Element (PXRE) (AID 2282957). Conditions: HepG2 Attagene CIS-FACTORIAL PXRE reporter, mRNA; actives raise or lower the signal. The method in brief:
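Reporter transcripts under endogenous PXR-responsive cis-regulation quantified from total RNA of transfected HepG2 cells 24 h post-dosing, via RT-PCR with fluorescent primer extension and capillary electrophoresis. Gain or loss of signal fitted against DMSO baseline.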

Assay [12] is described as follows: ATG_PPRE_CIS: Attagene CIS-FACTORIAL HepG2 Assay for human Peroxisome Proliferator-activated Response Element (PPRE) (AID 2282958). The note with it: HepG2 PPRE cis-element reporter, Attagene transcription factor profiling; actives raise or lower the signal. The method in brief: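 After human HepG2 hepatoma cells were transiently transfected with cis-promoter reporter constructs, they were exposed to test chemicals for 24 hours. Reporter RNA was then reverse-transcribed, PCR-amplified, FAM-labeled, HpaI-digested and quantified by capillary electrophoresis.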

Assay [13] is described as follows: ATG_Sox_CIS: Attagene CIS-FACTORIAL HepG2 Assay for human SRY-box transcription factor (SOX) (AID 2282960). Conditions: HepG2 Attagene cis-factorial SOX reporter, mRNA; actives raise or lower the signal. The gist of the method:
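Using transiently transfected HepG2 cells, reporter transcription driven by cis elements was assessed 24 h after dosing. Signal was fluorescence of capillary-separated RT-PCR products, with DMSO defining baseline activity.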

The target in assay [14] is Transcription factor Sp1 (Homo sapiens) (UniProt P08047). In words: ATG_Sp1_CIS: Attagene CIS-FACTORIAL HepG2 Assay for human Specificity Protein 1 (Sp1) (AID 2282961). The note with it: HepG2 Sp1 cis-reporter transcription, actives raise or lower the signal. The gist of the method: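 After transient transfection of HepG2 cells with cis-promoter reporter units and 24 h chemical treatment, reporter transcripts were quantified by RT-PCR and capillary electrophoresis fluorescence. Gain- and loss-of-signal fitted against DMSO.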

A short description of assay [15]: ATG_SREBP_CIS: Attagene CIS-FACTORIAL HepG2 Assay for human Sterol Regulatory Element Binding (SREBP) (AID 2282962). The note with it: HepG2 Attagene cis-factorial SREBP reporter, mRNA; actives raise or lower the signal. The method in brief: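 Readout: fluorescent reporter-transcript peaks resolved by capillary electrophoresis after RT-PCR. Cells were human HepG2 carrying transfected cis-promoter reporter constructs, dosed for 24 h. Gain or loss of signal was fitted against DMSO controls.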

The target of assay [16] is Signal transducer and activator of transcription 3 (Homo sapiens) (UniProt P40763). Put plainly: ATG_STAT3_CIS: Attagene CIS-FACTORIAL HepG2 Assay for human Signal Transducer and Activator of Transcription 3 (STAT3) (AID 2282963). Conditions: HepG2, Attagene cis-factorial STAT3 reporter transcription; actives raise or lower the signal. The gist of the method:
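Uses human liver HepG2 transiently carrying cis-regulated reporter transcription units. Following 24 h dosing, reporter mRNA induction was detected by RT-PCR and capillary electrophoresis, analysed bidirectionally versus DMSO.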

Assay [17] in a line: ATG_GRE_CIS: Attagene CIS-FACTORIAL HepG2 Assay for human Glucocorticoid Response Elements (GRE) (AID 2282947). The note with it: HepG2 GRE cis-reporter, Attagene multiplex mRNA; actives raise or lower the signal. The gist of the method:
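HepG2, transient cis-reporter transfection, 24 h. Reporter mRNA: RT-PCR then CE, fluorescence. Fit both directions vs DMSO.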

Assay [18] can be described thus: ATG_RORE_CIS: Attagene CIS-FACTORIAL HepG2 Assay for human RAR-related Orphan Receptor Element (RORE) (AID 2282959). The note with it: HepG2 Attagene cis-factorial RORE reporter, mRNA; actives raise or lower the signal. The method in brief: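 Measured here: transcript induction of a cis-regulated reporter in HepG2 cells transiently transfected via FuGene 6. After 24 h, RNA was processed by RT-PCR and fluorescent capillary electrophoresis; DMSO defined baseline activity.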

Assay [19] is described as follows: ATG_TA_CIS: Attagene CIS-FACTORIAL HepG2 Assay for human TA Basal Promoter (AID 2282964). The note with it: HepG2 Attagene CIS-factorial TA basal promoter reporter; actives raise or lower the signal. The method in brief:
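Background-control readout: TA basal promoter reporter mRNA, fitted in both directions relative to DMSO. Measured by RT-PCR and capillary electrophoresis 24 hours after treating HepG2 human liver cells transiently carrying multiplexed cis-regulated reporter constructs.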

Calls of active or inactive are those of the source. How the source made its calls: active means hit-call score of the fitted dose curve at least 0.9, where 1 is the maximum; inactive means score below 0.9.

Sequence of Paired box protein Pax-6 (Homo sapiens) (P26367 whole entry, looked up): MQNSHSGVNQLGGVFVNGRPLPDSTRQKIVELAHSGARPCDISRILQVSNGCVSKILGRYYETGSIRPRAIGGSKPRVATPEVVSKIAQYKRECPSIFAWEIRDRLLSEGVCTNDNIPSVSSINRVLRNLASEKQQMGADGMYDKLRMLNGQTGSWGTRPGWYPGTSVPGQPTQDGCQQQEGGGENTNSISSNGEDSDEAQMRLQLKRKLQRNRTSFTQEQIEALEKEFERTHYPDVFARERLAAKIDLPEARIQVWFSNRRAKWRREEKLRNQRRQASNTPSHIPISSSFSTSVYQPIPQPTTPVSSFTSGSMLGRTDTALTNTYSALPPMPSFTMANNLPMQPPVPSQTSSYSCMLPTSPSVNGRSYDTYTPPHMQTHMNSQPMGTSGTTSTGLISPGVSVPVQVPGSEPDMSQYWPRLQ
Sequence of Heat shock factor protein 1 (Homo sapiens) (Q00613 whole entry, looked up): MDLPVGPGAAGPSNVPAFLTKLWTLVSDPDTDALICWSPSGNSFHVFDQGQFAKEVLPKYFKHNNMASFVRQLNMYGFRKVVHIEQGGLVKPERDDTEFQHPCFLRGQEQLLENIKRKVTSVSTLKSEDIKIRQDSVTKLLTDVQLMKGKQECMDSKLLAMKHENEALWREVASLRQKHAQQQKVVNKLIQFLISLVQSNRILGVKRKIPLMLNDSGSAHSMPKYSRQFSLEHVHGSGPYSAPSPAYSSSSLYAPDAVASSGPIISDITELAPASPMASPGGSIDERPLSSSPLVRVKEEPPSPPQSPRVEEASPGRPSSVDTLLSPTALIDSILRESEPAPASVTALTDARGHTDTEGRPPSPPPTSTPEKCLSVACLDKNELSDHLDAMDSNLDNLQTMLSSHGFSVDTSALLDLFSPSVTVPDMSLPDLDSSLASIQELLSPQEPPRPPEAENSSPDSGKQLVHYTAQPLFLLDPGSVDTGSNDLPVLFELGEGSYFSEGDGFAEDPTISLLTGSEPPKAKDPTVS
Sequence of Hypoxia-inducible factor 1-alpha (Homo sapiens) (Q16665 whole entry, looked up): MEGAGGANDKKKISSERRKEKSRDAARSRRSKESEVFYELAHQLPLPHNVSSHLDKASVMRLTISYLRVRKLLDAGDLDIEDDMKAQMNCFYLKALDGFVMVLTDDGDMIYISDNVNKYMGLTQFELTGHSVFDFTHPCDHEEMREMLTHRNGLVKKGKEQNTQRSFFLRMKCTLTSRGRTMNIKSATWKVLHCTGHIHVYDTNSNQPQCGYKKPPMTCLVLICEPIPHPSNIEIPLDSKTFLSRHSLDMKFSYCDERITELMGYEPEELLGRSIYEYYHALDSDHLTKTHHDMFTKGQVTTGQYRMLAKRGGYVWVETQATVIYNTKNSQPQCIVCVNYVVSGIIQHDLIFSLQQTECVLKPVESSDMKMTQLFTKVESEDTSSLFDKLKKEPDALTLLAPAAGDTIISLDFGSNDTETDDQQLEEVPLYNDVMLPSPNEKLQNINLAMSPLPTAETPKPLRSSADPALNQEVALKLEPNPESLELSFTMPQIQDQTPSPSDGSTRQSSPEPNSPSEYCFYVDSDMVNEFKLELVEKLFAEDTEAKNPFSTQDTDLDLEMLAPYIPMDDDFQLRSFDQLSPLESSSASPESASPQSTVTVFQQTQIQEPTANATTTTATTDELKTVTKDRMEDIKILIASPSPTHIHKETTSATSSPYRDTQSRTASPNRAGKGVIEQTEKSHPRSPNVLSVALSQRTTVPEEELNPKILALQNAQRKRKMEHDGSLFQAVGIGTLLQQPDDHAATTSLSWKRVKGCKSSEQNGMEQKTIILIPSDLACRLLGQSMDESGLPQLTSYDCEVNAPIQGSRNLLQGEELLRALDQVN
Sequence of Transcription factor Sp1 (Homo sapiens) (P08047 whole entry, looked up): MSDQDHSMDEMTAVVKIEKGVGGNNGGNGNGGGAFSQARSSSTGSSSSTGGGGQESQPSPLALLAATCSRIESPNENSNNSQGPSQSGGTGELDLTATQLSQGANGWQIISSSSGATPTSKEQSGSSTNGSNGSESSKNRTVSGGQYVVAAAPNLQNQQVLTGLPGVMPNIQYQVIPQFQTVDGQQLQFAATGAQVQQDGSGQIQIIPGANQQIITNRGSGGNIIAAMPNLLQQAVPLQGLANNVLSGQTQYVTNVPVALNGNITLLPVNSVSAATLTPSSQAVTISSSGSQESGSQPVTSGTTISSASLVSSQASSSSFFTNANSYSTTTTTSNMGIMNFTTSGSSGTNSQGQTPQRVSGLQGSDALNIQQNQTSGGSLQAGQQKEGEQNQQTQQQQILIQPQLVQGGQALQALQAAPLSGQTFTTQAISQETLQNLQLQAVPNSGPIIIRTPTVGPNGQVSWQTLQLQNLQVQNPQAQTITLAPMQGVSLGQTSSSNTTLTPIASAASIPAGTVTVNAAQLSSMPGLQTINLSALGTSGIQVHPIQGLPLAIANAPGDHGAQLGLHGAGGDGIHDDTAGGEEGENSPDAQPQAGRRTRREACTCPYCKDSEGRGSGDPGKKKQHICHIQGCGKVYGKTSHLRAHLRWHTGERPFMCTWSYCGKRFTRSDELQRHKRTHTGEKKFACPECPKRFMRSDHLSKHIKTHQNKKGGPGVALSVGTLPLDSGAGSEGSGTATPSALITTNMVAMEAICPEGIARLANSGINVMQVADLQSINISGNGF
Sequence of Signal transducer and activator of transcription 3 (Homo sapiens) (P40763 whole entry, looked up): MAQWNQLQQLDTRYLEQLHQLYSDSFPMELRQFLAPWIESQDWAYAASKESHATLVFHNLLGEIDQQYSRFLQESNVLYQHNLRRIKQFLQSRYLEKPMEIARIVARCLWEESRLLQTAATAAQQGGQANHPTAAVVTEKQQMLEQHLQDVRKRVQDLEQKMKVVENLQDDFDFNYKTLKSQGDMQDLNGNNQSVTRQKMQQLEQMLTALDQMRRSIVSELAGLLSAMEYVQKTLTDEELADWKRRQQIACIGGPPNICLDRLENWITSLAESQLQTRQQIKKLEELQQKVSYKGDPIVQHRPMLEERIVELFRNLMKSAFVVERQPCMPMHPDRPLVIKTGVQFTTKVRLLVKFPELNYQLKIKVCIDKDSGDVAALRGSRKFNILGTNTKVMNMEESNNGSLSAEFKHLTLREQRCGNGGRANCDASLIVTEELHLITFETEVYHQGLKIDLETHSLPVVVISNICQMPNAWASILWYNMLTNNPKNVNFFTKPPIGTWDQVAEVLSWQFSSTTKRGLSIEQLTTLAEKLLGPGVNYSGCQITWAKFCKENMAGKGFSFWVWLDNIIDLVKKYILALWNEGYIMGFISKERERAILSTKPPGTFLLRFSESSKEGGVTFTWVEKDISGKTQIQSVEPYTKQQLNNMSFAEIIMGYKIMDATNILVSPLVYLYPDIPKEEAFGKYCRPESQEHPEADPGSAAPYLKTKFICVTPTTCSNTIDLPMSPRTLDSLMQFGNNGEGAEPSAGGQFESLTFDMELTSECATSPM
Sequence of Hepatocyte nuclear factor 6 (Homo sapiens) (Q9UBC0 whole entry, looked up): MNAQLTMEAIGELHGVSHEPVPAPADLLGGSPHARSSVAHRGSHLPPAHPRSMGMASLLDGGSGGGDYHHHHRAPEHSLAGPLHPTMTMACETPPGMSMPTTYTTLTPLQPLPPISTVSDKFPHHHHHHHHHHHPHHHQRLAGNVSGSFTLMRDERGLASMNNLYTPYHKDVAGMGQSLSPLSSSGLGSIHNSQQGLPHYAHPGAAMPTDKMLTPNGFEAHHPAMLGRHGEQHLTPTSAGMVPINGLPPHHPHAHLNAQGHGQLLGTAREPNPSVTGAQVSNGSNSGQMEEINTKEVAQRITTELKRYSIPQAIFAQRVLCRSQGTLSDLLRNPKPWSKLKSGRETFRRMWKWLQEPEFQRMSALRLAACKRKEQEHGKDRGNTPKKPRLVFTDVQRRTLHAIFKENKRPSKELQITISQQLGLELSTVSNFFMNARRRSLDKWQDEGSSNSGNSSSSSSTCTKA

For orientation: AC50 means the concentration giving half of the maximal activity seen. Regarding `CC(C)c1cccc(C(C)C)c1N`, the call in [1], in [2], in assay [3], in assay [4], in [5] and in [6] was inactive. For the same compound, the compound was classed as inactive in [7], in [8], in [9], in [10], in assay [12] and in assay [13]. In addition, the call in [14], in [15] and in assay [16] was inactive. The AC50 in assay [11] is 29.5 µM (active).

On to `C1CNCCN1`, for which the compound was classed as inactive in [1], in assay [17], in assay [2], in [4], in [5] and in [6]. Further, the call in assay [7], in [8], in [9], in [10], in [11] and in assay [18] was inactive. Also, the result in assay [14], in assay [15], in assay [16] and in assay [19] was inactive.

As to `CC(C)c1ccc(O)c(C(C)C)c1`, the outcome in assay [1], in assay [17], in assay [2], in assay [3], in assay [5] and in assay [6] was inactive. Moreover, the result in assay [7], in [8], in [9], in assay [10], in assay [18] and in [13] was inactive. For the same compound, the call in [14] and in [16] was inactive. Further, in assay [11], the half-maximal activity concentration (AC50) was 2.98 µM (active).

For `CC1(C)CCC[C@]2(C)[C@H]3CC(=O)O[C@]3(C)CC[C@@H]12`, the result in assay [1], in assay [17], in assay [2], in assay [3], in [5] and in assay [6] was inactive. In addition, the compound was classed as inactive in assay [7], in assay [8], in assay [9], in assay [10], in assay [12] and in assay [18]. In addition, the outcome in [13], in [14], in [16] and in [19] was inactive. Moreover, the half-maximal activity concentration (AC50) in [15] was 32.3 µM (active).

In the case of `Cc1c[nH]c(=O)[nH]c1=O`, the outcome in assay [1], in assay [17], in assay [2], in assay [4], in assay [6] and in assay [8] was inactive. For the same compound, the call in assay [10], in assay [12], in assay [18], in [13], in assay [14] and in assay [15] was inactive. The outcome in [16] and in [19] was inactive.

Regarding `CO[Si](C)(C)OC`, the outcome in assay [1], in [17], in assay [2], in [3], in assay [6] and in assay [7] was inactive. The result in assay [8], in assay [9], in [10], in assay [12], in assay [13] and in assay [14] was inactive. Also, the outcome in [15], in assay [16] and in assay [19] was inactive. In addition, the AC50 in [11] is 184 µM (active).

On to `CC1=C(O)C(=O)C(C)O1` (configuration not stated), for which the call in assay [1], in assay [17], in [2], in assay [3], in [6] and in [7] was inactive. In addition, the outcome in assay [9], in assay [10], in assay [11], in [18], in [14] and in assay [16] was inactive. Moreover, the result in [19] was inactive.
